Measured values from PubChem BioAssay (NCI).
The panel holds about 83,000 compounds, 20% with a hit somewhere; the sample as a whole holds those more often.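 The endpoint reported here, percent growth, reads 100 for growth as untreated, 0 for no net growth and -100 for all cells dead.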 Values without a mark were called inactive. Active and inactive are the calls of the source. Rule for the calls: active = growth percent below 10; inactive = the rest.

System: SR leukemia
Assay: NCI-60 one-dose screen, 48 h (100 = growth as untreated, 0 = no growth, -100 = all killed)
Conditions: 10 µM

Compound | growth
O=C(/C=C/c1ccco1)c1nc2ccccc2n1Cc1ccc(Br)cc1 | 4.72% (active)
O=C(/C=C/c1ccco1)c1nc2ccccc2n1Cc1ccc(F)cc1 | 23.6%
COc1cc2cc(C(=O)N3C[C@@H](CCl)c4c3cc(OC(=O)N3CCN(C)[C@@H]5CSSC[C@@H]53)c3ccccc43)[nH]c2c(OC)c1OC | 18.9%
C#CC[Se]C(=O)c1ccc2n[se]nc2c1 | 3.84% (active)
O=C(/C=C/c1ccc(Cl)cc1Cl)c1nc2ccccc2n1Cc1ccc(F)cc1 | -1.72% (active)
O=C(/C=C/c1ccc(Cl)cc1)c1nc2ccccc2n1Cc1ccc(Br)cc1 | 5.41% (active)
CCOP(=O)(OCC)C(NC(C)=O)C(=O)SCCN (stereo unspecified) | 98.4%
COc1cc2cc(C(=O)N3C[C@@H](CCl)c4c3cc(OC(=O)N3CCN(C)[C@@H]5CSSC[C@H]53)c3ccccc43)[nH]c2c(OC)c1OC | -13.9% (active)
COc1ccc2cc([C@H](C)C(=O)[Se]CCC#N)ccc2c1 | 0.13% (active)
CC12OOC(C)(OO1)C2CCC(=O)OCCNc1ccnc2cc(Cl)ccc12 (stereo unspecified) | -27% (active)
CC(C)N=C([Se])NC(=O)c1cccs1 | 2.39% (active)
Cc1ccc2[nH]c(=S)n(-c3ccc(F)cc3)c(=O)c2c1 | 103%
CCOC(=O)C1=C(Nc2ccccc2)C(=O)OC12C(=O)Nc1ccccc12 (stereo unspecified) | 97.3%
CC12CCC3(CCC(=O)NCCCNc4ccnc5cc(Cl)ccc45)[C@@](C)(OO[C@]3(C)O1)O2 | 2.39% (active)
CC[C@]12C=CCN3CC[C@@]4(c5ccc(OC)cc5N(C)[C@H]4[C@@](O)(C(=O)OC)[C@@H]1OC(=O)CCCC[P+](C1CCCCC1)(C1CCCCC1)C1CCCCC1)[C@@H]32 | 19.5%
CC(=O)Oc1ccccc1C(=O)[Se]C(=NC(C)C)NC(C)C | -27.5% (active)

Compound | growth
COCCOCCOCCOc1ccc(-n2cc(CCCN(CCNc3ccnc4cc(Cl)ccc34)C(=O)CCC(=O)O[C@@H]3O[C@@H]4OC5(C)CC[C@H]6[C@H](C)CC[C@@H]([C@H]3C)[C@@]46OO5)nn2)cc1 | -5.07% (active)
C[C@H]1[C@@H](CC(=O)N[C@@H](Cc2coc3ccccc23)B(O)O)O[C@@H]2OC3(C)CC[C@H]4[C@H](C)CC[C@@H]1[C@@]24OO3 | 17.4%
COP(=O)(CC(F)(F)C(F)(F)F)OC | 5.42% (active)
CC12OOC(C)(OO1)C2CCC(=O)NCCNc1ccnc2cc(Cl)ccc12 (stereo unspecified) | 21.4%
CC[C@]12C=CCN3CC[C@@]4(c5ccc(OC)cc5N(C)[C@H]4[C@@](O)(C(=O)OC)[C@@H]1OC(=O)CCC[P+](c1ccc(C)cc1)(c1ccc(C)cc1)c1ccc(C)cc1)[C@@H]32 | 5.74% (active)
CC(C)N=C([Se])NC(=O)c1ccccc1 | -9.62% (active)
CC[C@]12C=CCN3CC[C@@]4(c5ccc(OC)cc5N(C)[C@H]4[C@@](O)(C(=O)OC)[C@@H]1OC(=O)CCC[P+](C1CCCCC1)(C1CCCCC1)C1CCCCC1)[C@@H]32 | 29.1%
CC[C@]12C=CCN3CC[C@@]4(c5ccc(OC)cc5N(C)[C@H]4[C@@](O)(C(=O)OC)[C@@H]1OC(=O)CCCC[P+](c1ccc(OC)cc1)(c1ccc(OC)cc1)c1ccc(OC)cc1)[C@@H]32 | 23.2%
CC[C@@]12CC(C(=O)OC)=C3Nc4cc5c(cc4[C@@]34CCN(C[C@H]3O[C@H]31)[C@@H]24)[C@@H]1[C@H](O5)[C@@H](O)[C@@]2(CC)CC(C(=O)OC)=C3Nc4cc(OC)ccc4[C@@]34CCN1[C@@H]24 | -16.2% (active)
CCOP(=O)(CC(F)(F)C(F)(F)F)OCC | 4.39% (active)
CC(=O)Oc1ccccc1C(=O)NC([Se])=NC1CCCCC1 | 41.4%
C[C@H]1[C@H](OC(=O)CCC(=O)N(CCCc2cn(-c3ccc(CN4CCOCC4)cc3)nn2)CCNc2ccnc3cc(Cl)ccc23)O[C@@H]2OC3(C)CC[C@H]4[C@H](C)CC[C@@H]1[C@@]24OO3 | -17.8% (active)
O=C(/C=C/c1ccc(Cl)cc1)c1nc2ccccc2n1Cc1ccc(F)cc1 | -8.72% (active)
O=C(NC([Se])=NC1CCCCC1)c1ccc2c(c1)OCO2 | 60.3%
C[C@H]1[C@H](OC(=O)CCC(=O)N(CCCc2cn(-c3ccc(C#N)cc3)nn2)CCNc2ccnc3cc(Cl)ccc23)O[C@@H]2OC3(C)CC[C@H]4[C@H](C)CC[C@@H]1[C@@]24OO3 | -14.5% (active)
